These results are taken from the supplement of paper PMC6953052.

Values joined by “and” are separate entries in the source; they are usually repeats but may differ in a detail not shown here. Equal entries are not always repeated. ± gives the standard deviation of the averaged measurements. The full ranking holds about 1,700 compounds; the median of “fraction of GFP-LC3-positive cells (≥5 vesicles/cell)” is about 0.058, and the highest 2% start at about 0.59. What follows is part of a selection rich in the highest values, with near analogues and random picks from the rest.

For the assay, the system named is CbCln3 +/+ GFP-LC3 cerebellar neuronal cells. As to the kind of experiment: fraction of GFP-LC3-positive cells (≥5 vesicles/cell); higher = more autophagosome accumulation. In a few lines:
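Values are the duplicate-averaged fraction of cells passing a GFP-LC3 vesicle cutoff, counted per cell in CellProfiler with out-of-focus images excluded. That cutoff is 5 or more vesicles. Wild-type or mutant CbCln3 cerebellar cells stably expressing GFP-LC3 (2 × 10^3/well, 384-well) were given ~50 nL compound in DMSO by pin transfer for 24 h at 33 °C, then fixed in 3.2% PFA and imaged at 10×, three fields per well.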
In the case of `CCCCCN(CCCCC)C(=O)C(CCC(=O)[O-])NC(=O)c1ccc(Cl)c(Cl)c1.[Na+]` (centres undefined) [Lorglumide sodium salt], the “fraction of GFP-LC3-positive cells” value turned out to be 0.0541. For the molecule `Cc1[nH]c(=O)c(C#N)cc1-c1ccncc1` [Milrinone], the “fraction of GFP-LC3-positive cells” value is 0.0445.

For the molecule `CC(N/C(=N/C#N)Nc1ccncc1)C(C)(C)C` (centres undefined) [Pinacidil], the “fraction of GFP-LC3-positive cells” value came out at 0.0667.

For `CCCCC[C@H](O)CC(=O)CCc1ccc(O)c(OC)c1`, the “fraction of GFP-LC3-positive cells” value stood at 0.0534. For the molecule `CN1CCN2c3ccccc3Cc3ccccc3C2C1.Cl` (centres undefined) [Mianserine hydrochloride], the “fraction of GFP-LC3-positive cells” value stood at 0.0536. The value for `CCCC[C@@H](C=O)NC(=O)[C@H](CC(C)C)NC(=O)OCc1ccccc1` was 0.088; that for `CC(C)C[C@@H](C=O)NC(=O)[C@H](CC(C)C)NC(=O)OCc1ccccc1` was 0.0921; that for `CC(C)C[C@@H](C=O)NC(=O)[C@H](CC(C)C)NC(=O)[C@H](CC(C)C)NC(=O)OCc1ccccc1` was 0.736 ± 0.077. On to `CCCC[C@@H](C=O)NC(=O)[C@H](CC(C)C)NC(=O)OCc1ccccc1` [calpeptin], for which the “fraction of GFP-LC3-positive cells” value is 0.0616.

As to `CC/C(=C(/CC)c1ccc(O)cc1)c1ccc(O)cc1` [Diethylstilbestrol], the “fraction of GFP-LC3-positive cells” value worked out at 0.0323.

With `O=C(/C=C/c1ccc(O)c(O)c1)OCCc1ccccc1`, the “fraction of GFP-LC3-positive cells” value was found to be 0.624.

Consider `O=C(O)/C=C/c1ccc(O)c(O)c1` [Caffeic acid], for which the “fraction of GFP-LC3-positive cells” value was found to be 0.0546. On to `O=C(/C=C/c1ccc(O)c(O)c1)O[C@@H]1C[C@](O)(C(=O)O)C[C@@H](O)[C@H]1O` [Chlorogenic acid], for which the “fraction of GFP-LC3-positive cells” value is 0.0755.

In the case of `FC(F)(F)c1ccccc1-n1ccnc1`, the “fraction of GFP-LC3-positive cells” value amounted to 0.0512. On to `O=C(O)CCc1nc(-c2ccccc2)c(-c2ccccc2)o1` [Oxaprozin], for which the “fraction of GFP-LC3-positive cells” value was determined as 0.047. Take `COc1ccc2c(c1)C(=O)N(CCc1ccc(S(=O)(=O)NC(=O)NC3CCCCC3)cc1)C(=O)C2(C)C` [Gliquidone]: the “fraction of GFP-LC3-positive cells” value is 0.0709. For the molecule `CC(C(=O)[O-])c1cccc(Oc2ccccc2)c1.CC(C(=O)[O-])c1cccc(Oc2ccccc2)c1.CC(C(=O)[O-])c1cccc(Oc2ccccc2)c1.O.O.[Ca+2]` (centres undefined) [Fenoprofen calcium salt dihydrate], the “fraction of GFP-LC3-positive cells” value worked out at 0.0249. In the case of `C[N+](C)(CCOc1ccccc1)Cc1ccccc1.O=C([O-])c1cc2ccccc2cc1O` [Bephenium hydroxynaphthoate] it was 0.0458; in that of `Cc1ccc(NC(=O)c2cccc(N(C)C)c2)cc1NC(=O)c1ccc(O)cc1`, 0.0842 and 0.161; in that of `CCCCCCCC/C=C\CCCCCCCC(N)=O`, 0.0449. Turning to `Cl.Clc1ccc(Cn2c(CN3CCCC3)nc3ccccc32)cc1` [Clemizole hydrochloride], the “fraction of GFP-LC3-positive cells” value stood at 0.063. In the case of `CCN(CC)CCOc1ccc(/C(=C(/Cl)c2ccccc2)c2ccccc2)cc1.O=C(O)CC(O)(CC(=O)O)C(=O)O` [Clomiphene citrate (Z,E)] it was 0.0397.

For the molecule `CCOc1ccc(Cc2nccc3cc(OCC)c(OCC)cc23)cc1OCC.Cl` [Ethaverine hydrochloride], the “fraction of GFP-LC3-positive cells” value turned out to be 0.0346. For `NCCc1c[nH]cn1`, the “fraction of GFP-LC3-positive cells” value was determined as 0.0411. On to `CCOC1O[C@H]([C@@H](COCc2ccccc2)OCc2ccccc2)[C@H](OCc2ccccc2)[C@H]1O` (some centres undefined) [Tribenoside], for which the “fraction of GFP-LC3-positive cells” value was found to be 0.102. Take `CCOC(=O)C1=C[C@]2(CC)CCCN3CCc4c(n1c1ccccc41)[C@@H]32` [Vinpocetine]: the “fraction of GFP-LC3-positive cells” value came out at 0.0378. Regarding `O=C(O)c1ccc(C2=C3C=CC4=[N]3->[Mn+3]35<-[N]6=C(C=CC6=C(c6ccc(C(=O)O)cc6)c6ccc2[n]63)C(c2ccc(C(=O)O)cc2)=c2ccc([n]25)=C4c2ccc(C(=O)O)cc2)cc1.[Cl-]` (centres undefined), the “fraction of GFP-LC3-positive cells” value stood at 0.0485. In the case of `CCCCCCCCCCCCCCCC(=O)NCCc1ccc(O)c(O)c1` [Palmitoyl dopamine] it was 0.0673; in that of `COC(=O)Nc1nc2cc(Sc3ccccc3)ccc2[nH]1` [Fenbendazole], 0.24. As to `COC(=O)Nc1nc2cc(C(=O)c3cccs3)ccc2[nH]1` [nocodazole], the “fraction of GFP-LC3-positive cells” value amounted to 0.681. With `COC(=O)Nc1nc2cc(C(=O)c3cccs3)ccc2[nH]1` [Nocodazole], the “fraction of GFP-LC3-positive cells” value was 0.627. With `COC(=O)Nc1nc2cc(C(=O)c3ccccc3)ccc2[nH]1` [Mebendazole], the “fraction of GFP-LC3-positive cells” value was determined as 0.619.

As for `COC(=O)Nc1nc2cc(SC(C)C)ccc2[nH]1` [Methiazole], the “fraction of GFP-LC3-positive cells” value was found to be 0.499. Regarding `CCCCc1ccc2[nH]c(NC(=O)OC)nc2c1` [Parbendazole], the “fraction of GFP-LC3-positive cells” value came out at 0.609. On to `CCCSc1ccc2[nH]c(NC(=O)OC)nc2c1` [Albendazole], for which the “fraction of GFP-LC3-positive cells” value was 0.548. Take `CC(C(=O)O)c1ccc(C(=O)c2cccs2)cc1` (centres undefined) [Suprofen]: the “fraction of GFP-LC3-positive cells” value is 0.0679. Consider `COc1ccc2cc1Oc1ccc(cc1)C[C@H]1c3cc(c(OC)cc3CCN1C)Oc1c(OC)c(OC)cc3c1[C@H](C2)N(C)CC3` [Tetrandrine], for which the “fraction of GFP-LC3-positive cells” value worked out at 0.0783. On to `C=C(C)[C@@H]1CC[C@]2(C(=O)O)CC[C@]3(C)[C@H](CC[C@@H]4[C@@]5(C)CC[C@H](O)C(C)(C)[C@@H]5CC[C@]43C)[C@@H]12` [Betulinic acid], for which the “fraction of GFP-LC3-positive cells” value amounted to 0.0563. With `Cc1ccsc1/C=C/C1=NCCCN1C.O=C(O)C(O)C(O)C(=O)O` [Morantel tartrate], the “fraction of GFP-LC3-positive cells” value was 0.0668.

As for `CCN(CC)C(=S)SSC(=S)N(CC)CC` [Disulfiram], the “fraction of GFP-LC3-positive cells” value came to 0.687. As for `O=C(O)CCC(=O)c1ccc(-c2ccccc2)cc1` [Fenbufen], the “fraction of GFP-LC3-positive cells” value stood at 0.0751. As to `CC[C@]1(O)C[C@@H]2CN(CCc3c([nH]c4ccccc34)[C@@](C(=O)OC)(c3cc4c(cc3OC)N(C)[C@H]3[C@@](O)(C(=O)OC)[C@H](OC(C)=O)[C@]5(CC)C=CCN6CC[C@]43[C@@H]65)C2)C1.O=S(=O)(O)O` [vinblastine], the “fraction of GFP-LC3-positive cells” value was determined as 0.691. For `CCCCCCCC/C=C\CCCCCCCC(=O)OC[C@@H](O)COP(=O)(O)O`, the “fraction of GFP-LC3-positive cells” value worked out at 0.039. As to `CCCCCCCC/C=C\CCCCCCCC(=O)OC[C@@H](O)COP(=O)(O)O` [Lysophosphatidic acid], the “fraction of GFP-LC3-positive cells” value was 0.0399. In the case of `COc1cc2nc(N3CCN(C(=O)c4ccco4)CC3)nc(N)c2cc1OC` [prazocin] it was 0.899; in that of `COc1cc2nc(N3CCN(C(=O)C4CCCO4)CC3)nc(N)c2cc1OC.Cl` (centres undefined) [Terazosin hydrochloride], 0.0471. For the molecule `COc1cc2nc(N3CCN(C(=O)c4ccco4)CC3)nc(N)c2cc1OC.Cl` [Prazosin hydrochloride], the “fraction of GFP-LC3-positive cells” value stood at 0.156.

Consider `C[C@]12CC[C@@H]3c4ccc(O)cc4CC[C@H]3[C@@H]1CCC2=O` [Estrone], for which the “fraction of GFP-LC3-positive cells” value was 0.0194. Consider `CC(C)=CC[C@@H](O)C1=CC(=O)c2c(O)ccc(O)c2C1=O` [Shikonin], for which the “fraction of GFP-LC3-positive cells” value amounted to 0.7.
